The source made the active and inactive calls. Rule for the calls: active = hit-call score of the fitted dose curve at least 0.9, where 1 is the maximum; inactive = score below 0.9.

Read-out in the first assay: Interleukin-1 alpha (IL1a), IL1A (gene 3552)
As to the kind of experiment: BSK_BE3C_IL1a: BioMAP Diversity Plus: BE3C Assay for Interleukin-1 alpha (IL1a) Biomarker Activity (AID 2283016). As to conditions: primary human bronchial epithelial cells; actives raise or lower the signal. In outline:
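IL-1a measured by ELISA after 24 h treatment of human primary bronchial epithelial cells, with gain or loss of signal fitted versus DMSO. Parallel cultures stained with SRB gauge overt cytotoxicity.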
For `COc1ccc(OC)c(N=Nc2c(O)ccc3ccccc23)c1`, the AC50 (in general, the midpoint of the concentration-response curve, whichever way the signal moves) was 2.11 µM (active).

On to `Oc1c(Cl)cc(Cl)c(Cl)c1Cc1c(O)c(Cl)cc(Cl)c1Cl`, for which the concentration at half-maximal activity (AC50) is 2.02 µM (active).

As to `CN(c1nccc(=O)[nH]1)C1CCN(c2nc3ccccc3n2Cc2ccc(F)cc2)CC1`, the result was inactive.

For `CN(C)C(=S)SC(=S)N(C)C`, the AC50 was 30.9 µM (active).

Turning to `CC(=O)C1(C)CC2=C(CCCC2(C)C)CC1C` (configuration not stated), the AC50 was 20 µM (active).

`Cc1cc(CCC(=O)OCCOCCOCCOC(=O)CCc2cc(C)c(O)c(C(C)(C)C)c2)cc(C(C)(C)C)c1O`: the result was inactive.

As for `c1ccc(Oc2ccccc2)cc1`, the result was inactive.

As for `IC(I)I`, the outcome was inactive.

Read-out in a further assay: Monocyte Chemoattractant Protein-1 (MCP1), CCL2 (gene 6347)
Nature of the assay: BSK_3C_MCP1: BioMAP Diversity Plus: 3C Assay for Monocyte Chemoattractant Protein-1 (MCP1) Biomarker Activity (AID 2283017). Particulars: primary human endothelial cells (HUVEC); actives raise or lower the signal. In short, it runs like this:
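Human umbilical vein endothelial cells (3C system) exposed to chemicals for 24 h; MCP-1 quantified by ELISA against the DMSO baseline with bidirectional fitting, and parallel SRB staining used to assess cytotoxicity.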
Consider `COc1ccc(OC)c(N=Nc2c(O)ccc3ccccc23)c1`, for which the AC50 is 20 µM (active).

Take `Oc1c(Cl)cc(Cl)c(Cl)c1Cc1c(O)c(Cl)cc(Cl)c1Cl`: the concentration at half-maximal activity (AC50) was 32.6 µM (active).

For `CN(c1nccc(=O)[nH]1)C1CCN(c2nc3ccccc3n2Cc2ccc(F)cc2)CC1`, the result was inactive.

On to `CN(C)C(=S)SC(=S)N(C)C`, for which the AC50 is 31.4 µM (active).

Consider `CC(=O)C1(C)CC2=C(CCCC2(C)C)CC1C` (configuration not stated), for which the concentration at half-maximal activity (AC50) was 11 µM (active).

Consider `Cc1cc(CCC(=O)OCCOCCOCCOC(=O)CCc2cc(C)c(O)c(C(C)(C)C)c2)cc(C(C)(C)C)c1O`, for which the half-maximal activity concentration (AC50) is 17.8 µM (active).

As for `c1ccc(Oc2ccccc2)cc1`, the AC50 was 30.3 µM (active).

With `IC(I)I`, the result was inactive.

Read-out in another assay: Monocyte Chemoattractant Protein-1 (MCP1), CCL2 (gene 6347)
As to the kind of experiment: BSK_4H_MCP1: BioMAP Diversity Plus: 4H Assay for Monocyte Chemoattractant Protein-1 (MCP1) Biomarker Activity (AID 2283018). Particulars: primary human endothelial cells (HUVEC); actives raise or lower the signal. In outline: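 ELISA of MCP-1 (CCL2) 24 h after chemical dosing of HUVEC in the BioMAP 4H system. Gain or loss versus DMSO fitted; parallel SRB staining (560 nm) tracked overt cytotoxicity.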
In the case of `CN(C)C(=S)SC(=S)N(C)C`, the AC50 is 29.5 µM (active).

In the case of `CC(=O)C1(C)CC2=C(CCCC2(C)C)CC1C` (configuration not stated), the concentration at half-maximal activity (AC50) is 10.4 µM (active).

With `Cc1cc(CCC(=O)OCCOCCOCCOC(=O)CCc2cc(C)c(O)c(C(C)(C)C)c2)cc(C(C)(C)C)c1O`, the concentration at half-maximal activity (AC50) was 17.8 µM (active).

Read-out in the next assay: Human Leukocyte Antigen - DR isotype (HLADR), HLA-DRA (gene 3122)
Nature of the assay: BSK_3C_HLADR: BioMAP Diversity Plus: 3C Assay for Human Leukocyte Antigen - DR isotype (HLADR) Biomarker Activity (AID 2283019). Particulars: primary human endothelial cells (HUVEC); actives raise or lower the signal. In short, it runs like this: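 HUVEC monoculture, HLA-DR measured by ELISA 24 h after chemical dosing. Fitted bidirectionally against DMSO baseline; parallel SRB staining assessed cytotoxicity, with 3C proliferation read by SRB at 48 h.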
With `COc1ccc(OC)c(N=Nc2c(O)ccc3ccccc23)c1`, the half-maximal activity concentration (AC50) was 10.9 µM (active).

With `Oc1c(Cl)cc(Cl)c(Cl)c1Cc1c(O)c(Cl)cc(Cl)c1Cl`, the AC50 was 2.48 µM (active).

Turning to `CN(c1nccc(=O)[nH]1)C1CCN(c2nc3ccccc3n2Cc2ccc(F)cc2)CC1`, the outcome was inactive.

Turning to `CN(C)C(=S)SC(=S)N(C)C`, the AC50 was 31.2 µM (active).

For `CC(=O)C1(C)CC2=C(CCCC2(C)C)CC1C` (configuration not stated), the concentration at half-maximal activity (AC50) is 10.4 µM (active).

For the compound `Cc1cc(CCC(=O)OCCOCCOCCOC(=O)CCc2cc(C)c(O)c(C(C)(C)C)c2)cc(C(C)(C)C)c1O`, the AC50 was 17.8 µM (active).

In the case of `c1ccc(Oc2ccccc2)cc1`, the concentration at half-maximal activity (AC50) was 32.8 µM (active).

`IC(I)I`: the result was inactive.

For the origin of these results see PubChem BioAssay (EPA / NIEHS).
